# Results taken from ChEMBL document CHEMBL1961873, “Compounds: GSK PKIS; Assays: Nanosyn kinase panel” (2012).
# Key:
# [1] = target: Sphingosine kinase 1 (Homo sapiens) (UniProt Q9NYA1); conditions: at 1 µM;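 also: mean SPHK1 inhibition value reported from the GSK PKIS kinase panel screen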
# [2] = target: T1, Sphingosine kinase 2 (Homo sapiens) (UniProt Q9NRA0); conditions: at 0.1 µM
# T1 sequence (whole entry): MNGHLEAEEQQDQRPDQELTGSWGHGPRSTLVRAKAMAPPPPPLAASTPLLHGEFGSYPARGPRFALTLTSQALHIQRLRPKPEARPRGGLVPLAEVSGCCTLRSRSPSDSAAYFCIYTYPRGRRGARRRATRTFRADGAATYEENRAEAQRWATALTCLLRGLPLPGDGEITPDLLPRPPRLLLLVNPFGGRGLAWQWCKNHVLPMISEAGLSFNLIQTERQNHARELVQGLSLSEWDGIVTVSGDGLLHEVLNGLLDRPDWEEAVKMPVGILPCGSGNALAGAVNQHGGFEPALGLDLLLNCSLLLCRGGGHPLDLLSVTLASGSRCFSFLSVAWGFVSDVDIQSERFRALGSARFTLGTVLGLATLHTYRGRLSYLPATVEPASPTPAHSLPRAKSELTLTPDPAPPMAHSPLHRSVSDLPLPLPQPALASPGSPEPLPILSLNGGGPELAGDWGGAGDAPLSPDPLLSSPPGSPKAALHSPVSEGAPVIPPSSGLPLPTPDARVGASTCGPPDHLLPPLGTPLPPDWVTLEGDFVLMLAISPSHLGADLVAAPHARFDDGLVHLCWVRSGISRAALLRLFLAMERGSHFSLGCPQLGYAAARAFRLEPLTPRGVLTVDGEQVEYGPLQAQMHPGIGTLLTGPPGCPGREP
# [3] = target: T1, Sphingosine kinase 2 (Homo sapiens); conditions: at 1 µM
# [4] = target: Casein kinase II subunit alpha (Homo sapiens) (UniProt P68400); conditions: at 0.1 µM
# Chain of Casein kinase II subunit alpha (Homo sapiens) (P68400 whole entry, looked up): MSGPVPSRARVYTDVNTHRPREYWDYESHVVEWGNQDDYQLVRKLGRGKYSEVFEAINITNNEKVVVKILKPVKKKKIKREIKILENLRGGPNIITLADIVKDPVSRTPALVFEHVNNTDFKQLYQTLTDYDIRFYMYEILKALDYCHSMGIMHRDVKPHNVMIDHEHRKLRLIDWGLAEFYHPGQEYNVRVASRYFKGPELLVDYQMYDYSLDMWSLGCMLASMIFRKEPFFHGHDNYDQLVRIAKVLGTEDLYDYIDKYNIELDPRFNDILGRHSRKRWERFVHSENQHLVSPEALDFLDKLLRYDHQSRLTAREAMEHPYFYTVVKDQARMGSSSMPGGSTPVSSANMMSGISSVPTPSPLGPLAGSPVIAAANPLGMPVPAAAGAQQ
# [5] = target: Casein kinase II subunit alpha (Homo sapiens) (UniProt P68400); conditions: at 1 µM
# [6] = target: T2, Inhibitor of nuclear factor kappa-B kinase subunit alpha (Homo sapiens) (UniProt O15111); conditions: at 0.1 µM
# T2 sequence (whole entry): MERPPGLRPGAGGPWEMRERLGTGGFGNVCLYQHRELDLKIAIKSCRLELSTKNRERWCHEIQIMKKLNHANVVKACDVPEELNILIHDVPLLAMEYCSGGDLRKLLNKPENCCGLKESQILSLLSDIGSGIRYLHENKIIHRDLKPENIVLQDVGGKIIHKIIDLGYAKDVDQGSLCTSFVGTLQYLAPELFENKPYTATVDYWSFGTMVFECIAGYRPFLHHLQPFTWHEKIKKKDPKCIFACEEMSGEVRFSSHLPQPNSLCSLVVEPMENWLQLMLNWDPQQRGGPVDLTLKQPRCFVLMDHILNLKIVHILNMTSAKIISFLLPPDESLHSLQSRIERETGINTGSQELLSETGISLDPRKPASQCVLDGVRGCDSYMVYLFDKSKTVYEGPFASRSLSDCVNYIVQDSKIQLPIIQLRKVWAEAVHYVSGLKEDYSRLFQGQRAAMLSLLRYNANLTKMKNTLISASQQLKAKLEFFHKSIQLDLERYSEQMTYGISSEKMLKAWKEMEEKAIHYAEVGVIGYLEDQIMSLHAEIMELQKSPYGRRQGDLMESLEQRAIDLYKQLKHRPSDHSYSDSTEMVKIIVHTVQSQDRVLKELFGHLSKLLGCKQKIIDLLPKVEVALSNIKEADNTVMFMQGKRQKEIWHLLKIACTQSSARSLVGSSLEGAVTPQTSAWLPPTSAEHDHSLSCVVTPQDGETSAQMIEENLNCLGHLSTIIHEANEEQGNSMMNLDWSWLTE
# [7] = target: T2, Inhibitor of nuclear factor kappa-B kinase subunit alpha (Homo sapiens); conditions: at 1 µM
# [8] = target: T3, Inhibitor of nuclear factor kappa-B kinase subunit beta (Homo sapiens) (UniProt O14920); conditions: at 0.1 µM
# T3 sequence (whole entry): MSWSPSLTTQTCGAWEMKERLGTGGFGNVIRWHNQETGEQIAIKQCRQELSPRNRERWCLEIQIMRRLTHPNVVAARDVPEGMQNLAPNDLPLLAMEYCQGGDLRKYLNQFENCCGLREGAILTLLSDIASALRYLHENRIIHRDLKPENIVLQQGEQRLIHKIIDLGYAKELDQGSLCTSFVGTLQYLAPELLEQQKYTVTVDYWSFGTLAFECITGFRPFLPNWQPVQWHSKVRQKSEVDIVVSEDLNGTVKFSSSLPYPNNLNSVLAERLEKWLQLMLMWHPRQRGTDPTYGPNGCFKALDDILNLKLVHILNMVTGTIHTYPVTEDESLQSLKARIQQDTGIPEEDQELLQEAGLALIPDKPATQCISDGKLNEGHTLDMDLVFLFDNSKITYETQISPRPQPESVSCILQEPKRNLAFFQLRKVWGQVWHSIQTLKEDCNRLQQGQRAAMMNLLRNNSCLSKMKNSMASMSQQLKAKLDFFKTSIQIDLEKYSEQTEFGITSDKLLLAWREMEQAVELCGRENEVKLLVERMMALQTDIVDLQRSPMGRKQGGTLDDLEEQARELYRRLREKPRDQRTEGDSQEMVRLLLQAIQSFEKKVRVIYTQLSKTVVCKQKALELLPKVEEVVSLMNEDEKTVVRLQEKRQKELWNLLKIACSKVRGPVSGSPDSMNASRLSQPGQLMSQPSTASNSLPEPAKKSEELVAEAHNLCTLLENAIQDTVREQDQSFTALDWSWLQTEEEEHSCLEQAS
# [9] = target: T3, Inhibitor of nuclear factor kappa-B kinase subunit beta (Homo sapiens); conditions: at 1 µM
# [10] = target: T4, Inhibitor of nuclear factor kappa-B kinase subunit epsilon (Homo sapiens) (UniProt Q14164); conditions: at 0.1 µM;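 also: mean inhibition of IKKε reported, from the GSK PKIS dataset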
# T4 sequence (whole entry): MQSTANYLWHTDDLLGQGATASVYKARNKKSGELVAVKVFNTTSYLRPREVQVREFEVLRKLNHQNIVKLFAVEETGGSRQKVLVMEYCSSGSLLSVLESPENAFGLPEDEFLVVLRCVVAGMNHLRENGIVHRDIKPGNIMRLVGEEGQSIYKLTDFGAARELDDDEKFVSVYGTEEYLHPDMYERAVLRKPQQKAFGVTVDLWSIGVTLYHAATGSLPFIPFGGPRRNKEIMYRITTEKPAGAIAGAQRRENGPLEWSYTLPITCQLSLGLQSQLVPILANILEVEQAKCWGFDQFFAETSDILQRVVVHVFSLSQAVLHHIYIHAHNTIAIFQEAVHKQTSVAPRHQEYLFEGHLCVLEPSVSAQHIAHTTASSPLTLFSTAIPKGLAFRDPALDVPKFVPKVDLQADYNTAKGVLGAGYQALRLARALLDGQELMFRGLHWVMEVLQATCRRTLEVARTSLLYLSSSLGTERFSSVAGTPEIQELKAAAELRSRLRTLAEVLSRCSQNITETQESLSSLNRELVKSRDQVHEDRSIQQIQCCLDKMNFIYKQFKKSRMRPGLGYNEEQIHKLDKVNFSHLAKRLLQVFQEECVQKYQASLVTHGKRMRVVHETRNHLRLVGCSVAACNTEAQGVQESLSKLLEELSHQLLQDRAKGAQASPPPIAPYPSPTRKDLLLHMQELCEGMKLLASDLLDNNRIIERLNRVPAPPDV
# Chain of Sphingosine kinase 1 (Homo sapiens) (Q9NYA1 whole entry): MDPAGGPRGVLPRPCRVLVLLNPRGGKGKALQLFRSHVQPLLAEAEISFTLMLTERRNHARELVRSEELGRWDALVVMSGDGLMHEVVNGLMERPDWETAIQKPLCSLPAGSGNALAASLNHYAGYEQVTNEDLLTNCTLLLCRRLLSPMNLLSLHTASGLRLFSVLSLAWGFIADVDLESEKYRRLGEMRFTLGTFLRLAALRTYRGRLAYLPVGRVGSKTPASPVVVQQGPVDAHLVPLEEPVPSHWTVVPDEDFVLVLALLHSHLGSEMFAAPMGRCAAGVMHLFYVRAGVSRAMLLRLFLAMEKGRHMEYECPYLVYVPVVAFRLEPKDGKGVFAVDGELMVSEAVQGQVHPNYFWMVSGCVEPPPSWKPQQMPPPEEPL
SMILES,inhibition [1] [%],inhibition [2] [%],inhibition [3] [%],inhibition [4] [%],inhibition [5] [%],inhibition [6] [%],inhibition [7] [%],inhibition [8] [%],inhibition [9] [%],inhibition [10] [%]
CNC(=O)c1cc(-c2ccc(F)cc2)cc(-c2ccc(S(=O)(=O)N3CCCC3)cc2)c1N,-1.82,-0.5,-0.63,15.5,3.05,7.04,4.67,5.48,5.18,2.88
COC(=O)Nc1nc2ccc(Oc3ccc(NC(=O)Nc4cccc(Cl)c4)cc3)cc2[nH]1,-0.57,0,0,4.68,1.84,-0.79,6.02,-0.04,1.06,4.59
COc1cc2ncn(-c3cc(OCc4ccccc4C(F)(F)F)c(C(=O)N(C)C)s3)c2cc1OC,-3.72,0.13,-2.18,-0.24,2.74,5.36,2.95,-0.51,0.42,0.86
NC(=O)c1sc(-n2cnc3ccc(C(F)(F)F)cc32)cc1OCc1ccccc1Br,-0.89,-0.23,-0.48,3.45,5.66,12.5,11.2,6.41,6.44,5.17
Fc1cccc(COc2ccc(Nc3ncnc4sc(-c5ccco5)cc34)cc2Cl)c1,-6.23,-2.56,-0.56,8.17,3.13,8.13,10.1,5.86,6.49,6.22
COc1ccc2c(-c3ccnc(Nc4cccc(OC(F)(F)F)c4)n3)cnn2n1,-1.74,1.81,-2.35,4,20,4.59,7.22,3.15,6.88,9.38
COc1ccc(CNC(=O)c2ccc(-c3cc(-c4nnc(C)o4)ccc3C)cc2)cc1,-0.2,1.04,0.14,6.07,16.4,2,7.25,1.12,4.56,5.88
CCn1c(-c2nonc2N)nc2c(C#CC(C)(C)O)ncc(OC3CCNCC3)c21,4.1,-2.62,0.82,5.58,2.13,3.92,0.96,4.3,5.45,79.5
N#Cc1c(NC(=O)c2ccc(F)cc2)sc2c1CCCC2,-1.09,0.33,0,0.61,1.89,5.73,4.51,1.94,4.15,2.43
Fc1ccc(-c2nn3ccccc3c2-c2ccncc2)cc1,-4.19,0.23,-0.19,-0.45,0.13,2.86,-1.37,0.51,0.63,2.31
CN1CCC(n2cnc(-c3ccc(F)cc3)c2-c2ccnc(Nc3ccccc3)n2)CC1,-6.88,-0.42,0.78,3.62,8.56,6.78,1.62,2.83,3.93,3.59
CC(=O)Nc1cccc(C#Cc2cncnc2Nc2ccc(OCc3cccc(F)c3)c(Cl)c2)c1,-1.15,-0.41,-2.47,-0.51,-4.66,3.13,-2.41,2.6,-1.07,0.8
[O-][S+]1CCN(Cc2ccc(-c3ccc4ncnc(Nc5ccc(OCc6cccc(F)c6)c(Cl)c5)c4c3)o2)CC1,1.32,4.71,0.73,12.8,4.15,8.15,9.46,9.09,7.58,11.3
COc1cc(Nc2nccc(Nc3ccc4c(C)n[nH]c4c3)n2)cc(OC)c1OC,1.98,-1.28,0.88,0.37,0.29,2.2,-0.92,3.27,17,0.88
CC(=O)NCc1cccc(C#Cc2cncnc2Nc2ccc(OCc3cccc(F)c3)c(Cl)c2)c1,-1.56,-0.13,-2.39,-0.56,1.55,-0.42,3.17,-1.42,1.29,0.37
CNC(=O)c1cccc(C#Cc2cncnc2Nc2ccc(OCc3cccc(F)c3)c(Cl)c2)c1,2.62,0.55,-7.19,2.99,10.1,-3.42,-9.45,0.53,-0.35,4.53
CS(=O)(=O)CCNCc1ccc(-c2ccc3ncnc(Nc4ccc(OCc5ccccc5)c(C(F)(F)F)c4)c3c2)o1,3.88,-1.22,0.8,10.8,4.64,5.21,0.84,9.46,10.4,6.52
CCn1c(-c2nonc2N)nc2ccccc21,1.74,13.1,-0.24,0.89,-1.31,-3.92,-1.19,2.35,-1,2.9
COc1cccc(-n2ncc3c(N/N=C/c4ccc(F)cc4)ncnc32)c1,-1.38,-1.23,0.38,4.77,15.9,12.3,6.86,5.69,3.91,14.1
Cc1cccc(Nc2ncc(-c3ccccc3)o2)c1,3.75,0.62,-1.72,4.16,3.49,3.87,7.95,4.82,5.08,5.18
